# Changes are numbered by the printed parent chain.
# Experiments:
# Test in all cases: PBM; 200 nM protein, PBS
# Settings in all cases: dsDNA, one strand shown
# VENTX [1] = biological target: T1, VENTX (Homo sapiens, UniProt O95231 78-163, R121Q)
# T1 sequence: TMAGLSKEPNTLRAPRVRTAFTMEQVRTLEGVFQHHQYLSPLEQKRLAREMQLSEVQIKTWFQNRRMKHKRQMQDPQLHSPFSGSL
# SIX6 [2] = biological target: T2, SIX6 (Homo sapiens, UniProt O95475 114-200, L167I)
# T2 sequence: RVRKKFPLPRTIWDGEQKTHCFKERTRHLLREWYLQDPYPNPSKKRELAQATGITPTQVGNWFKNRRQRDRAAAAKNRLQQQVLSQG
# VENTX [3] = biological target: T3, VENTX (Homo sapiens, UniProt O95231 78-163)
# T3 sequence: T1 sequence with Q44R
# SIX6 [4] = biological target: T4, SIX6 (Homo sapiens, UniProt O95475 114-200, L143V)
# T4 sequence: T2 sequence with L30V, I54L
# SIX6 [5] = biological target: T5, SIX6 (Homo sapiens, UniProt O95475 114-200, H141N)
# T5 sequence: T2 sequence with H28N, I54L
# SIX6 [6] = biological target: T6, SIX6 (Homo sapiens, UniProt O95475 114-200, T165P)
# T6 sequence: T2 sequence with T52P, I54L
# VENTX [7] = biological target: T7, VENTX (Homo sapiens, UniProt O95231 78-163, Y115F)
# T7 sequence: T1 sequence with Y38F, Q44R
# SIX6 [8] = biological target: T8, SIX6 (Homo sapiens, UniProt O95475 114-200, L167M)
# T8 sequence: T2 sequence with I54M
# SIX6 [9] = biological target: T9, SIX6 (Homo sapiens, UniProt O95475 114-200, L143M)
# T9 sequence: T2 sequence with L30M, I54L
# SIX6 [10] = biological target: T10, SIX6 (Homo sapiens, UniProt O95475 114-200, L143I)
# T10 sequence: T2 sequence with L30I, I54L
# SIX6 [11] = biological target: T11, SIX6 (Homo sapiens, UniProt O95475 114-200, T165G)
# T11 sequence: T2 sequence with T52G, I54L
# SIX6 [12] = biological target: T12, SIX6 (Homo sapiens, UniProt O95475 114-200, T139Q)
# T12 sequence: T2 sequence with T26Q, I54L
# SIX6 [13] = biological target: T13, SIX6 (Homo sapiens, UniProt O95475 114-200, T165A)
# T13 sequence: T2 sequence with T52A, I54L
# SIX6 [14] = biological target: T14, SIX6 (Homo sapiens, UniProt O95475 114-200, L167V)
# T14 sequence: T2 sequence with I54V
# SIX6 [15] = biological target: T15, SIX6 (Homo sapiens, UniProt O95475 114-200)
# T15 sequence: T2 sequence with I54L
# SIX6 [16] = biological target: T16, SIX6 (Homo sapiens, UniProt O95475 114-200, T165I)
# T16 sequence: T2 sequence with T52I, I54L
# HOXC9 [17] = biological target: HOXC9 (Homo sapiens, UniProt P31274 178-260, K195R)
# HOXB6 [18] = biological target: HOXB6 (Homo sapiens, UniProt P17509 132-218, K202E)
# HOXC9 [19] = biological target: HOXC9 (Homo sapiens, UniProt P31274 178-260)
# HOXC9 [20] = biological target: HOXC9 (Homo sapiens, UniProt P31274 178-260, R193K)
# VAX1 [21] = biological target: VAX1 (Homo sapiens, UniProt Q5SQQ9 86-172)
# HOXC9 [22] = biological target: HOXC9 (Homo sapiens, UniProt P31274 178-260, R222W)
# VAX1 [23] = biological target: VAX1 (Homo sapiens, UniProt Q5SQQ9 86-172, T142I)
# VAX1 [24] = biological target: VAX1 (Homo sapiens, UniProt Q5SQQ9 86-172, K157R)
# HOXB6 [25] = biological target: HOXB6 (Homo sapiens, UniProt P17509 132-218)
# HOXB9 [26] = biological target: HOXB9 (Homo sapiens, UniProt P17482 171-250, T197M)
# PAX4 [27] = biological target: T17, PAX4 (Homo sapiens, UniProt O43316 9-242, R200K)
# T17 sequence: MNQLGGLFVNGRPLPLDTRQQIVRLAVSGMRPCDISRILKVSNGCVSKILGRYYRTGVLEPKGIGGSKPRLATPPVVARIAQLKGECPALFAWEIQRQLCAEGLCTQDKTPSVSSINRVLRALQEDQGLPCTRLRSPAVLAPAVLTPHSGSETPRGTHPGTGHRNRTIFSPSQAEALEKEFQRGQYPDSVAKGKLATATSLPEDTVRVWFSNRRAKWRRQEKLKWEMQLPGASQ
# PRRX1 [28] = biological target: PRRX1 (Homo sapiens, UniProt P54821 80-166, F113S)
# PAX4 [29] = biological target: T18, PAX4 (Homo sapiens, UniProt O43316 9-242)
# T18 sequence: T17 sequence with K192R
# HOXB9 [30] = biological target: HOXB9 (Homo sapiens, UniProt P17482 171-250)
# ALX1 [31] = biological target: ALX1 (Homo sapiens, UniProt Q15699 118-204, L144V)
# ALX3 [32] = biological target: ALX3 (Homo sapiens, UniProt O95076 139-225, N203Q)
# PAX4 [33] = biological target: T19, PAX4 (Homo sapiens, UniProt O43316 9-242, R200Q)
# T19 sequence: T17 sequence with K192Q
# ALX1 [34] = biological target: ALX1 (Homo sapiens, UniProt Q15699 118-204, L144R)
# PAX4 [35] = biological target: T20, PAX4 (Homo sapiens, UniProt O43316 9-242, F177V)
# T20 sequence: T17 sequence with F169V, K192R
# ALX3 [36] = biological target: ALX3 (Homo sapiens, UniProt O95076 139-225)
# PAX4 [37] = biological target: T21, PAX4 (Homo sapiens, UniProt O43316 9-242, F177Y)
# T21 sequence: T17 sequence with F169Y, K192R
# ALX3 [38] = biological target: ALX3 (Homo sapiens, UniProt O95076 139-225, L168Q)
# HOXB9 [39] = biological target: HOXB9 (Homo sapiens, UniProt P17482 171-250, R186Q)
# ALX3 [40] = biological target: ALX3 (Homo sapiens, UniProt O95076 139-225, L168V)
# PAX4 [41] = biological target: T22, PAX4 (Homo sapiens, UniProt O43316 9-242, R227W)
# T22 sequence: T17 sequence with K192R, R219W
# ALX1 [42] = biological target: ALX1 (Homo sapiens, UniProt Q15699 118-204)
# ALX3 [43] = biological target: ALX3 (Homo sapiens, UniProt O95076 139-225, N203S)
# PRRX1 [44] = biological target: PRRX1 (Homo sapiens, UniProt P54821 80-166)
# PRRX1 (Homo sapiens, UniProt P54821 80-166), sequence (P54821 80-166): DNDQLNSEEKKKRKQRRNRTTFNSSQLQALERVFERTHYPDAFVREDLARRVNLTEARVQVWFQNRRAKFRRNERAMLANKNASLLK
# HOXC9 (Homo sapiens, UniProt P31274 178-260, K195R), sequence (P31274 178-260 K195R): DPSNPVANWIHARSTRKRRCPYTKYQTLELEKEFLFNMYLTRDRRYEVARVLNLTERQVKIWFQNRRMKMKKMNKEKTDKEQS
# HOXC9 (Homo sapiens, UniProt P31274 178-260, R222W), sequence (P31274 178-260 R222W): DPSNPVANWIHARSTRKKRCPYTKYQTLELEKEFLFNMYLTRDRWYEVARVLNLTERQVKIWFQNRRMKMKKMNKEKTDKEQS
# HOXC9 (Homo sapiens, UniProt P31274 178-260), sequence (P31274 178-260): as the sequence (P31274 178-260 R222W) above, with W45R counted along it
# HOXC9 (Homo sapiens, UniProt P31274 178-260, R193K), sequence (P31274 178-260 R193K): as the sequence (P31274 178-260 R222W) above, with R16K, W45R counted along it
# ALX3 (Homo sapiens, UniProt O95076 139-225), sequence (O95076 139-225): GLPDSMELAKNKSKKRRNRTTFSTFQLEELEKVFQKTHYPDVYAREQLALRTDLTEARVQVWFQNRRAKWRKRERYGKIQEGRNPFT
# PRRX1 (Homo sapiens, UniProt P54821 80-166, F113S), sequence (P54821 80-166 F113S): as the sequence (P54821 80-166) above, with F34S counted along it
# HOXB9 (Homo sapiens, UniProt P17482 171-250, R186Q), sequence (P17482 171-250 R186Q): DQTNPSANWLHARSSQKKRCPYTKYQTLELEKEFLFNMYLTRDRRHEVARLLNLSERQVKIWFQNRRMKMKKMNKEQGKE
# VAX1 (Homo sapiens, UniProt Q5SQQ9 86-172, K157R), sequence (Q5SQQ9 86-172 K157R): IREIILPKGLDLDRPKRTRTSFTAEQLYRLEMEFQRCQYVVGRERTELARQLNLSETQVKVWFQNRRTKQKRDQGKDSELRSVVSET
# ALX3 (Homo sapiens, UniProt O95076 139-225, L168V), sequence (O95076 139-225 L168V): as the sequence (O95076 139-225) above, with L30V counted along it
# HOXB9 (Homo sapiens, UniProt P17482 171-250, T197M), sequence (P17482 171-250 T197M): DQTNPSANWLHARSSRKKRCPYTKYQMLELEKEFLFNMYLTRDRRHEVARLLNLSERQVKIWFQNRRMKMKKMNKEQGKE
# VAX1 (Homo sapiens, UniProt Q5SQQ9 86-172), sequence (Q5SQQ9 86-172): as the sequence (Q5SQQ9 86-172 K157R) above, with R72K counted along it
# ALX3 (Homo sapiens, UniProt O95076 139-225, L168Q), sequence (O95076 139-225 L168Q): as the sequence (O95076 139-225) above, with L30Q counted along it
# VAX1 (Homo sapiens, UniProt Q5SQQ9 86-172, T142I), sequence (Q5SQQ9 86-172 T142I): as the sequence (Q5SQQ9 86-172 K157R) above, with T57I, R72K counted along it
# HOXB9 (Homo sapiens, UniProt P17482 171-250), sequence (P17482 171-250): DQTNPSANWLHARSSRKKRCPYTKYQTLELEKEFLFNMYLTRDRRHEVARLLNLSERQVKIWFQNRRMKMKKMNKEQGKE
# HOXB6 (Homo sapiens, UniProt P17509 132-218), sequence (P17509 132-218): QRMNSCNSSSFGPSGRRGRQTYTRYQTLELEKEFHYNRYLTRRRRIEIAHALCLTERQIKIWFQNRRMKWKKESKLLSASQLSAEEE
# ALX3 (Homo sapiens, UniProt O95076 139-225, N203S), sequence (O95076 139-225 N203S): as the sequence (O95076 139-225) above, with N65S counted along it
# ALX3 (Homo sapiens, UniProt O95076 139-225, N203Q), sequence (O95076 139-225 N203Q): as the sequence (O95076 139-225) above, with N65Q counted along it
# ALX1 (Homo sapiens, UniProt Q15699 118-204, L144V), sequence (Q15699 118-204 L144V): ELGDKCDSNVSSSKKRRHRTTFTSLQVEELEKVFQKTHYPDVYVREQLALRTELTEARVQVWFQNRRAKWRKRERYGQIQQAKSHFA
# ALX1 (Homo sapiens, UniProt Q15699 118-204), sequence (Q15699 118-204): as the sequence (Q15699 118-204 L144V) above, with V27L counted along it
# ALX1 (Homo sapiens, UniProt Q15699 118-204, L144R), sequence (Q15699 118-204 L144R): as the sequence (Q15699 118-204 L144V) above, with V27R counted along it
# HOXB6 (Homo sapiens, UniProt P17509 132-218, K202E), sequence (P17509 132-218 K202E): as the sequence (P17509 132-218) above, with K71E counted along it
sequence,measurement,setting,value
GGCGGAAC,binding signal,VENTX [1],"8.14 upbm affinity estimate (log intensity, higher = more binding, comparable within an allelic series)"
same,binding signal,SIX6 [2],"8.85 upbm affinity estimate (log intensity, higher = more binding, comparable within an allelic series)"
same,binding signal,VENTX [3],"8.22 upbm affinity estimate (log intensity, higher = more binding, comparable within an allelic series)"
same,binding signal,SIX6 [4],"8.81 upbm affinity estimate (log intensity, higher = more binding, comparable within an allelic series)"
same,binding signal,SIX6 [5],"8.78 upbm affinity estimate (log intensity, higher = more binding, comparable within an allelic series)"
same,binding signal,SIX6 [6],"8.99 upbm affinity estimate (log intensity, higher = more binding, comparable within an allelic series)"
same,binding signal,VENTX [7],"8.15 upbm affinity estimate (log intensity, higher = more binding, comparable within an allelic series)"
same,binding signal,SIX6 [8],"8.81 upbm affinity estimate (log intensity, higher = more binding, comparable within an allelic series)"
same,binding signal,SIX6 [9],"8.85 upbm affinity estimate (log intensity, higher = more binding, comparable within an allelic series)"
same,binding signal,SIX6 [10],"8.84 upbm affinity estimate (log intensity, higher = more binding, comparable within an allelic series)"
same,binding signal,SIX6 [11],"8.85 upbm affinity estimate (log intensity, higher = more binding, comparable within an allelic series)"
same,binding signal,SIX6 [12],"8.82 upbm affinity estimate (log intensity, higher = more binding, comparable within an allelic series)"
same,binding signal,SIX6 [13],"8.85 upbm affinity estimate (log intensity, higher = more binding, comparable within an allelic series)"
same,binding signal,SIX6 [14],"8.86 upbm affinity estimate (log intensity, higher = more binding, comparable within an allelic series)"
same,binding signal,SIX6 [15],"8.77 upbm affinity estimate (log intensity, higher = more binding, comparable within an allelic series)"
same,binding signal,SIX6 [16],"8.82 upbm affinity estimate (log intensity, higher = more binding, comparable within an allelic series)"
GGGGTACC,binding signal,VENTX [1],"8.08 upbm affinity estimate (log intensity, higher = more binding, comparable within an allelic series)"
same,binding signal,HOXC9 [17],"9.78 upbm affinity estimate (log intensity, higher = more binding, comparable within an allelic series)"
same,binding signal,VENTX [3],"8.11 upbm affinity estimate (log intensity, higher = more binding, comparable within an allelic series)"
same,binding signal,VENTX [7],"7.99 upbm affinity estimate (log intensity, higher = more binding, comparable within an allelic series)"
same,binding signal,HOXB6 [18],"9.07 upbm affinity estimate (log intensity, higher = more binding, comparable within an allelic series)"
same,binding signal,HOXC9 [19],"9.67 upbm affinity estimate (log intensity, higher = more binding, comparable within an allelic series)"
same,binding signal,HOXC9 [20],"9.47 upbm affinity estimate (log intensity, higher = more binding, comparable within an allelic series)"
same,binding signal,VAX1 [21],"7.1 upbm affinity estimate (log intensity, higher = more binding, comparable within an allelic series)"
same,binding signal,HOXC9 [22],"9.69 upbm affinity estimate (log intensity, higher = more binding, comparable within an allelic series)"
same,binding signal,VAX1 [23],"7.26 upbm affinity estimate (log intensity, higher = more binding, comparable within an allelic series)"
same,binding signal,VAX1 [24],"7.1 upbm affinity estimate (log intensity, higher = more binding, comparable within an allelic series)"
same,binding signal,HOXB6 [25],"9.04 upbm affinity estimate (log intensity, higher = more binding, comparable within an allelic series)"
CCCCATGC,binding signal,VENTX [1],"8.07 upbm affinity estimate (log intensity, higher = more binding, comparable within an allelic series)"
same,binding signal,HOXC9 [17],"9.5 upbm affinity estimate (log intensity, higher = more binding, comparable within an allelic series)"
same,binding signal,VENTX [3],"8.26 upbm affinity estimate (log intensity, higher = more binding, comparable within an allelic series)"
same,binding signal,VENTX [7],"8.2 upbm affinity estimate (log intensity, higher = more binding, comparable within an allelic series)"
same,binding signal,HOXC9 [19],"9.6 upbm affinity estimate (log intensity, higher = more binding, comparable within an allelic series)"
same,binding signal,HOXC9 [20],"9.46 upbm affinity estimate (log intensity, higher = more binding, comparable within an allelic series)"
same,binding signal,HOXC9 [22],"9.63 upbm affinity estimate (log intensity, higher = more binding, comparable within an allelic series)"
GCCGCAGC,binding signal,VENTX [1],"8.08 upbm affinity estimate (log intensity, higher = more binding, comparable within an allelic series)"
same,binding signal,HOXB9 [26],"8.46 upbm affinity estimate (log intensity, higher = more binding, comparable within an allelic series)"
same,binding signal,VENTX [3],"8.11 upbm affinity estimate (log intensity, higher = more binding, comparable within an allelic series)"
same,binding signal,PAX4 [27],"9.27 upbm affinity estimate (log intensity, higher = more binding, comparable within an allelic series)"
same,binding signal,PRRX1 [28],"9.25 upbm affinity estimate (log intensity, higher = more binding, comparable within an allelic series)"
same,binding signal,VENTX [7],"8.14 upbm affinity estimate (log intensity, higher = more binding, comparable within an allelic series)"
same,binding signal,PAX4 [29],"9.2 upbm affinity estimate (log intensity, higher = more binding, comparable within an allelic series)"
same,binding signal,HOXB9 [30],"8.33 upbm affinity estimate (log intensity, higher = more binding, comparable within an allelic series)"
same,binding signal,ALX1 [31],"6.7 upbm affinity estimate (log intensity, higher = more binding, comparable within an allelic series)"
same,binding signal,ALX3 [32],"7.73 upbm affinity estimate (log intensity, higher = more binding, comparable within an allelic series)"
same,binding signal,PAX4 [33],"9.23 upbm affinity estimate (log intensity, higher = more binding, comparable within an allelic series)"
same,binding signal,ALX1 [34],"6.73 upbm affinity estimate (log intensity, higher = more binding, comparable within an allelic series)"
same,binding signal,PAX4 [35],"9.18 upbm affinity estimate (log intensity, higher = more binding, comparable within an allelic series)"
same,binding signal,ALX3 [36],"7.89 upbm affinity estimate (log intensity, higher = more binding, comparable within an allelic series)"
same,binding signal,PAX4 [37],"9.21 upbm affinity estimate (log intensity, higher = more binding, comparable within an allelic series)"
same,binding signal,ALX3 [38],"7.75 upbm affinity estimate (log intensity, higher = more binding, comparable within an allelic series)"
same,binding signal,HOXB9 [39],"8.46 upbm affinity estimate (log intensity, higher = more binding, comparable within an allelic series)"
same,binding signal,ALX3 [40],"7.74 upbm affinity estimate (log intensity, higher = more binding, comparable within an allelic series)"
same,binding signal,PAX4 [41],"9.18 upbm affinity estimate (log intensity, higher = more binding, comparable within an allelic series)"
same,binding signal,ALX1 [42],"6.7 upbm affinity estimate (log intensity, higher = more binding, comparable within an allelic series)"
same,binding signal,ALX3 [43],"7.75 upbm affinity estimate (log intensity, higher = more binding, comparable within an allelic series)"
same,binding signal,PRRX1 [44],"9.47 upbm affinity estimate (log intensity, higher = more binding, comparable within an allelic series)"
ACCATTAG,binding signal,VENTX [1],"11.7 upbm affinity estimate (log intensity, higher = more binding, comparable within an allelic series)"
